Measurements: PMC8384837, “Expanding the binding specificity for RNA recognition by a PUF domain”

molecular target: PUM1 PUF domain R5-RSQ (Homo sapiens, UniProt Q14671 828-1176, C1007R;R1008S); assay: yeast three-hybrid, YBZ-1, SC-Leu-His + 0.5 mM 3-AT, 4 days; settings: tags: N-Gal4 AD-HA kept; label: inside an RPR1-promoter hybrid RNA with tandem MS2 sites; ssRNA
Outline: (§1)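 Pumilio-1 PUF domain libraries, randomized at the three base-contacting residues of each repeat, were co-expressed with matching RNA elements from a centromeric plasmid in strain YBZ-1, which carries a LexA–MS2 coat fusion and a HIS3 reporter. Transformants grew for four days on SC-Leu (input) or on SC-Leu-His + 0.5 mM 3-AT (selection), and the repeat regions were PCR-amplified and Illumina-sequenced. The interaction score is the log change in variant frequency from input to selection. That logarithm is base 2, with a pseudocount of 1 where a variant was absent.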

Sequence | binding signal
GGCUAGAACUAGUGGAUCCCCCGGCGCCCGGCGGCUCGAGCCCGGGUAAGUGUUAAUAGUCUGCAUGCCGCCGGGCGCCAUGCCUGCAGGUCGACUCUAGAAAACAUG | 4.05 log2 enrichment (interaction score)
GGCUAGAACUAGUGGAUCCCCCGGCGCCCGGCGGCUCGAGCCCGGGUAAGUGUCAAUAGUCUGCAUGCCGCCGGGCGCCAUGCCUGCAGGUCGACUCUAGAAAACAUG | 4.6 log2 enrichment (interaction score)
GGCUAGAACUAGUGGAUCCCCCGGCGCCCGGCGGCUCGAGCCCGGGUAAGUGUAAAUAGUCUGCAUGCCGCCGGGCGCCAUGCCUGCAGGUCGACUCUAGAAAACAUG | 1.05 log2 enrichment (interaction score)

molecular target: PUM1 PUF domain R4-SRM (Homo sapiens, UniProt Q14671 828-1176, N971S;H972R;Q975M); assay: as above; settings: tags: N-Gal4 AD-HA kept; label: inside an RPR1-promoter hybrid RNA with tandem MS2 sites; ssRNA
Outline: as §1

Sequence | binding signal
GGCUAGAACUAGUGGAUCCCCCGGCGCCCGGCGGCUCGAGCCCGGGUAAGUGUACAUAGUCUGCAUGCCGCCGGGCGCCAUGCCUGCAGGUCGACUCUAGAAAACAUG | 2.16 log2 enrichment (interaction score)
GGCUAGAACUAGUGGAUCCCCCGGCGCCCGGCGGCUCGAGCCCGGGUAAGUGUAUAUAGUCUGCAUGCCGCCGGGCGCCAUGCCUGCAGGUCGACUCUAGAAAACAUG | 2.54 log2 enrichment (interaction score)
GGCUAGAACUAGUGGAUCCCCCGGCGCCCGGCGGCUCGAGCCCGGGUAAGUGUAAAUAGUCUGCAUGCCGCCGGGCGCCAUGCCUGCAGGUCGACUCUAGAAAACAUG | 3.86 log2 enrichment (interaction score)

molecular target: PUM1 PUF domain R5-RHV (Homo sapiens, UniProt Q14671 828-1176, C1007R;R1008H;Q1011V); assay: as above; settings: tags: N-Gal4 AD-HA kept; label: inside an RPR1-promoter hybrid RNA with tandem MS2 sites; ssRNA
Outline: as §1

Sequence | binding signal
GGCUAGAACUAGUGGAUCCCCCGGCGCCCGGCGGCUCGAGCCCGGGUAAGUGUUAAUAGUCUGCAUGCCGCCGGGCGCCAUGCCUGCAGGUCGACUCUAGAAAACAUG | 5.95 log2 enrichment (interaction score)
GGCUAGAACUAGUGGAUCCCCCGGCGCCCGGCGGCUCGAGCCCGGGUAAGUGUCAAUAGUCUGCAUGCCGCCGGGCGCCAUGCCUGCAGGUCGACUCUAGAAAACAUG | 5.74 log2 enrichment (interaction score)
GGCUAGAACUAGUGGAUCCCCCGGCGCCCGGCGGCUCGAGCCCGGGUAAGUGUAAAUAGUCUGCAUGCCGCCGGGCGCCAUGCCUGCAGGUCGACUCUAGAAAACAUG | 2.87 log2 enrichment (interaction score)

molecular target: PUM1 PUF domain R3-EFT (Homo sapiens, UniProt Q14671 828-1176, C935E;R936F;Q939T); assay: as above; settings: tags: N-Gal4 AD-HA kept; label: inside an RPR1-promoter hybrid RNA with tandem MS2 sites; ssRNA
Outline: as §1

Sequence | binding signal
GGCUAGAACUAGUGGAUCCCCCGGCGCCCGGCGGCUCGAGCCCGGGUAAGUGUAAUUAGUCUGCAUGCCGCCGGGCGCCAUGCCUGCAGGUCGACUCUAGAAAACAUG | 2.45 log2 enrichment (interaction score)
GGCUAGAACUAGUGGAUCCCCCGGCGCCCGGCGGCUCGAGCCCGGGUAAGUGUAAGUAGUCUGCAUGCCGCCGGGCGCCAUGCCUGCAGGUCGACUCUAGAAAACAUG | 3.92 log2 enrichment (interaction score)
GGCUAGAACUAGUGGAUCCCCCGGCGCCCGGCGGCUCGAGCCCGGGUAAGUGUAAAUAGUCUGCAUGCCGCCGGGCGCCAUGCCUGCAGGUCGACUCUAGAAAACAUG | 4.71 log2 enrichment (interaction score)

molecular target: PUM1 PUF domain R4-ANS (Homo sapiens, UniProt Q14671 828-1176, N971A;H972N;Q975S); assay: as above; settings: tags: N-Gal4 AD-HA kept; label: inside an RPR1-promoter hybrid RNA with tandem MS2 sites; ssRNA
Outline: as §1

Sequence | binding signal
GGCUAGAACUAGUGGAUCCCCCGGCGCCCGGCGGCUCGAGCCCGGGUAAGUGUACAUAGUCUGCAUGCCGCCGGGCGCCAUGCCUGCAGGUCGACUCUAGAAAACAUG | 2.23 log2 enrichment (interaction score)
GGCUAGAACUAGUGGAUCCCCCGGCGCCCGGCGGCUCGAGCCCGGGUAAGUGUAUAUAGUCUGCAUGCCGCCGGGCGCCAUGCCUGCAGGUCGACUCUAGAAAACAUG | 2.51 log2 enrichment (interaction score)
GGCUAGAACUAGUGGAUCCCCCGGCGCCCGGCGGCUCGAGCCCGGGUAAGUGUAAAUAGUCUGCAUGCCGCCGGGCGCCAUGCCUGCAGGUCGACUCUAGAAAACAUG | 2.16 log2 enrichment (interaction score)

molecular target: PUM1 PUF domain R1-RLM (Homo sapiens, UniProt Q14671 828-1176, S863R;R864L;Q867M); assay: as above; settings: tags: N-Gal4 AD-HA kept; label: inside an RPR1-promoter hybrid RNA with tandem MS2 sites; ssRNA
Outline: as §1

Sequence | binding signal
GGCUAGAACUAGUGGAUCCCCCGGCGCCCGGCGGCUCGAGCCCGGGUAAGUGUAAAUGGUCUGCAUGCCGCCGGGCGCCAUGCCUGCAGGUCGACUCUAGAAAACAUG | 1.69 log2 enrichment (interaction score)
GGCUAGAACUAGUGGAUCCCCCGGCGCCCGGCGGCUCGAGCCCGGGUAAGUGUAAAUUGUCUGCAUGCCGCCGGGCGCCAUGCCUGCAGGUCGACUCUAGAAAACAUG | 3.95 log2 enrichment (interaction score)
GGCUAGAACUAGUGGAUCCCCCGGCGCCCGGCGGCUCGAGCCCGGGUAAGUGUAAAUCGUCUGCAUGCCGCCGGGCGCCAUGCCUGCAGGUCGACUCUAGAAAACAUG | 3.34 log2 enrichment (interaction score)

molecular target: PUM1 PUF domain R4-GCC (Homo sapiens, UniProt Q14671 828-1176, N971G;H972C;Q975C); assay: as above; settings: tags: N-Gal4 AD-HA kept; label: inside an RPR1-promoter hybrid RNA with tandem MS2 sites; ssRNA
Outline: as §1

Sequence | binding signal
GGCUAGAACUAGUGGAUCCCCCGGCGCCCGGCGGCUCGAGCCCGGGUAAGUGUACAUAGUCUGCAUGCCGCCGGGCGCCAUGCCUGCAGGUCGACUCUAGAAAACAUG | 1.75 log2 enrichment (interaction score)
GGCUAGAACUAGUGGAUCCCCCGGCGCCCGGCGGCUCGAGCCCGGGUAAGUGUAUAUAGUCUGCAUGCCGCCGGGCGCCAUGCCUGCAGGUCGACUCUAGAAAACAUG | 3.64 log2 enrichment (interaction score)
GGCUAGAACUAGUGGAUCCCCCGGCGCCCGGCGGCUCGAGCCCGGGUAAGUGUAAAUAGUCUGCAUGCCGCCGGGCGCCAUGCCUGCAGGUCGACUCUAGAAAACAUG | 1.5 log2 enrichment (interaction score)
